“And” between values parts separate entries of the source, which are not always exact repeats. Identical values can stand only once. Screen size: about 5,500 compounds; about 2,000 (36%) were called active. Another 18% or so got no clear call; they are omitted. Rule as the data show it: active = normalized growth mostly below about 0.91 (no sharp cut-off); inconclusive = no clear call, values can overlap the other calls; inactive = mostly above about 0.92. Some of the results follow.
Assay: chemical genetic growth profiling, strain panel (AID 1159580);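 also: tested at 20 µM; growth read once vehicle control cultures reached saturation at 30 °C; 1 = growth at the plate median or of vehicle wells; lower values mean less growth of the strain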
Conditions: S. cerevisiae deletion strains, growth OD
[1] = locus YHR030C, strain SLT2, active compounds read low
[2] = locus YHR079C, strain IRE1, active compounds read low
[3] = locus YJL095W, strain BCK1, active compounds read low
[4] = locus YJR066W, strain TOR1, active compounds read low
[5] = locus YLR113W, strain HOG1, active compounds read low
[6] = locus YNL183C, strain NPR1, active compounds read low
[7] = locus YOR231W, strain MKK1, active compounds read low
[8] = locus YPL256C, strain CLN2, active compounds read low

Measured: normalized growth

COc1cc(O)cc(O)c1C(C)=O
inactive: [1] 0.969 | [2] 0.981 | [3] 0.984 | [4] 0.916 | [5] 0.971 | [6] 0.907 | [7] 0.985 | [8] 0.97

COc1cc(O)c(C)c(O)c1
inactive: locus YAL013W, strain DEP1, active compounds read low 0.999 | locus YAL021C, strain ccr4, active compounds read low 1.03 | locus YAL026C, strain drs2, active compounds read low 1.02 | locus YAL030W, strain snc1, active compounds read low 1.02 | locus YBL061C, strain skt5, active compounds read low 1.01 | locus YBR009C, strain hhf1, active compounds read low 1.02 | locus YBR021W, strain FUR4, active compounds read low 0.995 | locus YBR023C, strain chs3, active compounds read low 1.02 | locus YBR171W, strain sec66, active compounds read low 1.03 | locus YBR229C, strain ROT2, active compounds read low 0.998 | locus YBR231C, strain swc5, active compounds read low 1.01 | locus YBR279W, strain paf1, active compounds read low 1.01 | locus YCL011C, strain gbp2, active compounds read low 1 | locus YCL016C, strain dcc1, active compounds read low 1 | locus YCL029C, strain bik1, active compounds read low 1.04 | locus YCL061C, strain MRC1, active compounds read low 1.01 | locus YCL069W, strain vba3, active compounds read low 1.01 | locus YCR088W, strain abp1, active compounds read low 1.01 | locus YDL005C, strain med2, active compounds read low 1.01 | locus YDL035C, strain GPR1, active compounds read low 1.01 | locus YDL040C, strain nat1, active compounds read low 1.01 | locus YDL074C, strain BRE1, active compounds read low 1.02 | locus YDL101C, strain DUN1, active compounds read low 1.01 | locus YDL134C, strain PPH21, active compounds read low 1 | locus YDL185W, strain tfp1, active compounds read low 1.02 | locus YDL192W, strain arf1, active compounds read low 1 | locus YDR001C, strain nth1, active compounds read low 1.01 | locus YDR069C, strain doa4, active compounds read low 1.01 | locus YDR101C, strain arx1, active compounds read low 1 | locus YDR137W, strain rgp1, active compounds read low 1.05 | locus YDR150W, strain NUM1, active compounds read low 0.995 | locus YDR159W, strain sac3, active compounds read low 1.01 | locus YDR162C, strain NBP2, active compounds read low 1.02 | locus YDR195W, strain ref2 1.02 | locus YDR297W, strain sur2, active compounds read low 1.01 | locus YDR318W, strain mcm21, active compounds read low 1.01 | locus YDR334W, strain swr1, active compounds read low 1.02 | locus YDR335W, strain msn5, active compounds read low 1.04 | locus YDR388W, active compounds read low 1 | locus YDR392W, strain spt3, active compounds read low 1.03 | locus YDR502C, strain sam2, active compounds read low 1.04 | locus YEL003W, strain gim4, active compounds read low 1.03 | locus YEL037C, strain rad23, active compounds read low 1.02 | locus YEL061C, strain CIN8 (second series), active compounds read low 1.02 | locus YEL061C, strain CIN8, active compounds read low 1 | locus YER015W, strain faa2, active compounds read low 1 | locus YER016W, strain bim1, active compounds read low 1.02 | locus YER110C, active compounds read low 1.01 | locus YER111C, strain swi4, active compounds read low 1.01 | locus YER155C, strain BEM2 (second series), active compounds read low 1.04 | locus YER155C, strain BEM2, active compounds read low 0.999 | locus YER167W, strain BCK2, active compounds read low 1 | locus YFR010W, strain ubp6, active compounds read low 1.02 | locus YGL078C, strain dbp3, active compounds read low 1.03 | locus YGL086W, strain mad1, active compounds read low 1.01 | locus YGL167C, strain pmr1, active compounds read low 1.01 | locus YGL173C, strain kem1, active compounds read low 1.02 | locus YGL227W, strain vid30, active compounds read low 1.01 | locus YGL240W, strain doc1, active compounds read low 0.977 | locus YGL248W, strain PDE1, active compounds read low 1.03 | locus YGL253W, strain hxk2, active compounds read low 1.02 | locus YGR135W, strain pre9, active compounds read low 1.02 | locus YGR252W, strain gcn5, active compounds read low 0.973 | locus YHR013C, strain ard1, active compounds read low 1.01 | locus YHR027C, strain rpn1, active compounds read low 1.01 | [1] 0.997 and 0.992 | locus YHR079C, strain IRE1 (second series), active compounds read low 1.01 | [2] 0.996 | locus YHR094C, strain hxt1, active compounds read low 1.01 | locus YHR129C, strain ARP1, active compounds read low 1.01 | locus YHR142W, strain chs7, active compounds read low 1.02 | locus YHR200W, strain rpn10, active compounds read low 1.02 | locus YIL066C, strain RNR3, active compounds read low 1.02 | locus YIL073C, strain SPO22, active compounds read low 1.13 | locus YIL125W, strain kgd1, active compounds read low 1.02 | locus YIR030C, strain dcg1, active compounds read low 1.01 | locus YJL092W, strain hpr5, active compounds read low 1.01 | locus YJL095W, strain BCK1 (second series), active compounds read low 1.01 | [3] 1.01 and 1 | locus YJL115W, strain asf1, active compounds read low 1.01 | locus YJL129C, strain trk1, active compounds read low 1.05 | locus YJL134W, strain LCB3, active compounds read low 1 | locus YJL154C, strain vps35, active compounds read low 1.01 | locus YJL164C, strain tpk1, active compounds read low 1.03 | locus YJL166W, strain qcr8, active compounds read low 1 | locus YJL168C, strain set2, active compounds read low 1.01 | locus YJL187C, strain SWE1 (second series), active compounds read low 1.01 | locus YJL187C, strain SWE1, active compounds read low 1.01 | locus YJR043C, strain POL32, active compounds read low 1.02 | [4] 0.906 | locus YJR075W, strain HOC1, active compounds read low 1 | locus YKL068W, active compounds read low 1.01 | locus YKL085W, strain MDH1 (second series), active compounds read low 1.02 | locus YKL085W, strain MDH1, active compounds read low 1.02 | locus YKL160W, strain elf1, active compounds read low 1.01 | locus YKL190W, strain CNB1, active compounds read low 0.998 | locus YKR001C, strain vps1, active compounds read low 1.02 | locus YKR026C, strain gcn3, active compounds read low 0.995 | locus YKR091W, strain srl3, active compounds read low 1.01 | locus YLL001W, strain dnm1, active compounds read low 1.01 | locus YLL026W, active compounds read low 1.01 | locus YLL041C, strain sdh2, active compounds read low 1.01 | locus YLR027C, strain aat2, active compounds read low 1.01 | locus YLR039C, strain RIC1, active compounds read low 1.02 | locus YLR058C, strain SHM2, active compounds read low 1.01 | locus YLR102C, strain apc9, active compounds read low 1.01 | [5] 0.975 | locus YLR221C, strain rsa3, active compounds read low 1.01 | locus YLR258W, strain gsy2, active compounds read low 1.02 | locus YLR262C, strain YPT6 (second series), active compounds read low 1.01 | locus YLR262C, strain YPT6, active compounds read low 1.05 | locus YLR268W, strain sec22, active compounds read low 1.02 | locus YLR320W, strain mms22, active compounds read low 1.02 | locus YLR330W, strain CHS5, active compounds read low 1 | locus YLR342W, strain FKS1 (second series), active compounds read low 1 | locus YLR342W, strain FKS1, active compounds read low 1.02 | locus YLR357W, strain rsc2, active compounds read low 1.02 | locus YLR370C, strain arc18, active compounds read low 1.02 | locus YLR371W, strain rom2, active compounds read low 1.01 | locus YLR384C, strain iki3, active compounds read low 1.03 | locus YLR418C, strain cdc73, active compounds read low 1.02 | locus YML016C, strain PPZ1, active compounds read low 1.01 | locus YML032C, strain rad52, active compounds read low 1 | locus YML120C, strain ndi1, active compounds read low 0.97 | locus YML124C, strain tub3, active compounds read low 1.01 | locus YMR058W, strain fet3, active compounds read low 1.01 | locus YMR078C, strain ctf18, active compounds read low 1.03 | locus YMR125W, strain sto1, active compounds read low 1.04 | locus YMR129W, active compounds read low 1.02 | locus YMR205C, strain PFK2, active compounds read low 1.01 | locus YMR223W, strain ubp8, active compounds read low 1.02 | locus YMR231W, strain pep5, active compounds read low 1.02 | locus YMR307W, strain GAS1, active compounds read low 1.01 | locus YNL067W, strain RPL9B, active compounds read low 1.01 | locus YNL071W, strain lat1, active compounds read low 1.03 | [6] 0.92 | locus YNL209W, strain ssb2, active compounds read low 1.03 | locus YNL233W, strain BNI4, active compounds read low 1.01 | locus YNL248C, strain rpa49, active compounds read low 1.04 | locus YNL250W, strain rad50, active compounds read low 1.03 | locus YNL271C, strain bni1, active compounds read low 1.03 | locus YNL298W, strain CLA4, active compounds read low 1.03 | locus YNL307C, strain MCK1, active compounds read low 1.03 | locus YNL322C, strain KRE1 (second series), active compounds read low 1.02 | locus YNR049C, strain mso1, active compounds read low 1.01 | locus YNR052C, strain pop2, active compounds read low 1.01 | locus YOL006C, strain TOP1, active compounds read low 1.19 | locus YOL012C, strain htz1 0.903 | locus YOL147C, strain pex11, active compounds read low 1.02 | locus YOR001W, strain rrp6, active compounds read low 1.02 | locus YOR061W, strain CKA2, active compounds read low 1.01 | locus YOR069W, strain VPS5, active compounds read low 1.01 | locus YOR070C, strain gyp1, active compounds read low 1.01 | locus YOR080W, strain dia2, active compounds read low 1.02 | locus YOR083W, strain WHI5, active compounds read low 1.01 | locus YOR106W, strain vam3, active compounds read low 0.998 | locus YOR136W, strain idh2, active compounds read low 1.02 | locus YOR144C, strain elg1, active compounds read low 1.01 | locus YOR184W, strain ser1, active compounds read low 1.02 | [7] 1.01 | locus YOR265W, strain rbl2, active compounds read low 1.01 | locus YOR270C, strain vph1, active compounds read low 1.05 | locus YOR290C, strain snf2, active compounds read low 0.988 | locus YOR316C, strain cot1, active compounds read low 1.01 | locus YPL051W, strain arl3, active compounds read low 1.02 | locus YPL078C, strain atp4, active compounds read low 1.03 | locus YPL106C, strain sse1, active compounds read low 1.01 | locus YPL240C, strain hsp82, active compounds read low 1.02 | locus YPL241C, strain CIN2, active compounds read low 1 | [8] 0.985 | locus YPR119W, strain clb2, active compounds read low 1.01 | locus YPR141C, strain kar3, active compounds read low 1.01 | locus YPR163C, strain tif3, active compounds read low 1.03 | locus YPR167C, strain met16, active compounds read low 1.03 | strain wtn01, active compounds read low 1.02
active: locus YKL009W, strain mrt4, active compounds read low 1.16 [resistant]

From PubChem BioAssay AID1159580 (chemical genetic matrix, 2015)
